# Laboratory results from PubChem BioAssay (EPA / NIEHS).
# Records with an inconclusive call do not appear. Active and inactive are the calls of the source. How the source made its calls: active means hit-call score of the fitted dose curve at least 0.9, where 1 is the maximum; inconclusive means response in the unintended direction; inactive means score below 0.9.
# Key:
# [1] = molecular target: Estrogen receptor (Homo sapiens) (UniProt P03372); assay: OT_ER_ERaERa_1440: Odyssey Thera (OT) 24-hour HEK293T Protein-Complementation Assay for Estrogen Receptor-alpha/-alpha Homodimer (AID 2283349);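 further: hits raise fluorescence above DMSO for agonists and antagonists alike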
# Summary of the method: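 HEK293T, stable ERα LBD (aa 310-547) homodimer PCA; 24 h compound exposure; mean fluorescence intensity (nuclear for agonists, nuclear plus cytoplasmic for antagonists) vs vehicle; positive fitting direction, DMSO baseline.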
# [2] = molecular target: Estrogen receptor (Homo sapiens) (UniProt P03372); assay: OT_ER_ERaERa_0480: Odyssey Thera (OT) 8-hour HEK293T Protein-Complementation Assay for Estrogen Receptor-alpha/-alpha Homodimer (AID 2283351);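 further: rise in fluorescence from reassembled reporter fragments on ERα LBD homodimer in nucleus or whole cell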
# Summary of the method: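 Cells were treated for 8 hours, then imaged on a laser scanning plate cytometer. Complementation of reporter fragments fused to the human ERα ligand-binding domain (residues 310-547) in HEK293T gave fluorescence, and gain of signal over vehicle was fitted.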
# [3] = molecular target: T1, Estrogen receptor (Homo sapiens) + Estrogen receptor beta (Homo sapiens) (UniProt P03372+Q92731); assay: OT_ER_ERaERb_0480: Odyssey Thera (OT) 8-hour HEK293T Protein-Complementation Assay for Estrogen Receptor-alpha/-beta Heterodimer (AID 2283352)
# Summary of the method: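 HEK293T cells expressing ER-alpha/ER-beta LBD fusions to complementary reporter fragments were dosed with compound for 8 hours. Heterodimer formation was read as increased nuclear (agonist) or nuclear plus cytoplasmic (antagonist) mean fluorescence intensity versus DMSO vehicle.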
# [4] = molecular target: Androgen Receptor/SRC-1 Co-activator, AR (gene 367) (UniProt P10275); assay: OT_AR_ARSRC1_0960: Odyssey Thera (OT) 16-hour HEK293T Protein-Complementation Assay for Androgen Receptor/SRC-1 Co-activator (AID 2283353);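 further: actives raise the signal above DMSO so potency reflects increased AR and SRC-1 complex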
# Summary of the method: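 Stable HEK293T line carries AR and SRC-1 each linked to a Venus fragment; chemicals are applied for 16 h, cells imaged at two wavelengths, and the 488 nm nucleus/cytoplasm ratio is taken as the signal, rising relative to DMSO.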
# [5] = molecular target: T1, Estrogen receptor (Homo sapiens) + Estrogen receptor beta (Homo sapiens); assay: OT_ER_ERaERb_1440: Odyssey Thera (OT) 24-hour HEK293T Protein-Complementation Assay for Estrogen Receptor-alpha/-beta Homodimer (AID 2283356);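 further: heteromer of ER alpha and ER beta binding domains; hits raise reporter fluorescence and both agonists and antagonists give an increase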
# Summary of the method: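 HEK293T cells stably expressing a PCA pair of ERα LBD (aa 310-547) and ERβ LBD (aa 263-489) were dosed for 24 h. Fluorescence intensity increase versus DMSO vehicle was fitted as gain-of-signal.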
# [6] = molecular target: Estrogen receptor beta (Homo sapiens) (UniProt Q92731); assay: OT_ER_ERbERb_0480: Odyssey Thera (OT) 8-hour HEK293T Protein-Complementation Assay for Estrogen Receptor-beta/-beta Homodimer (AID 2283357);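 further: active means signal gain over DMSO baseline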
# Summary of the method: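 ER-beta LBD homodimer PCA stably expressed in HEK293T; 8 h compound exposure, then formaldehyde fixation and Draq5 staining. Gain in nuclear/cytoplasmic fluorescence intensity versus DMSO vehicle, read on laser scanning cytometer.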
# [7] = molecular target: human Peroxisome Proliferator-activated Receptor alpha (PPARa), PPARA (gene 5465) (UniProt Q07869); assay: NVS_NR_hPPARa: NovaScreen (NVS) Nuclear Receptor Binding Assay for human Peroxisome Proliferator-activated Receptor alpha (PPARa) (AID 2283359);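 further: activity means loss of TR-FRET signal versus DMSO baseline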
# Summary of the method: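 Loss of TR-FRET binding signal relative to DMSO was measured 1 h after chemical addition to extracted receptor protein. Chemicals were first tested in duplicate at 25 uM, and actives were followed up in concentration series.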
# [8] = molecular target: human Adenosine Transporter (Adot), SLC29A1 (gene 2030) (UniProt Q99808); assay: NVS_TR_hAdoT: NovaScreen (NVS) Transporter Assay for human Adenosine Transporter (Adot) (AID 2283368)
# Summary of the method: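 Binding displacement on U937 extracted protein, read 1 h post-dose by filtration and scintillation counting. Primary duplicate test at 25 uM, then singleton concentration series with 50 uM top; DMSO baseline.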
# [9] = molecular target: Estrogen receptor (Homo sapiens) (UniProt P03372); assay: NVS_NR_hER: NovaScreen (NVS) Nuclear Receptor Binding Assay for human Estrogen Receptor (ER) (AID 2283348)
# Summary of the method: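 Cell-free MCF7-derived ER preparation, specific radioligand displaced by test compound, read by scintillation counting 18 h post-dosing. Duplicate single-point 25 uM screen, then concentration-response confirmation; DMSO baseline.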
# [10] = molecular target: guinea pig Sigma Receptor, Non-selective Binding, SIGMAR1 (gene 100135589) (UniProt Q60492); assay: NVS_OR_gSIGMA_NonSelective: NovaScreen (NVS) Nuclear Receptor Binding Assay for guinea pig Sigma Receptor, Non-selective Binding (AID 2283367)
# Summary of the method: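 Guinea pig brain membrane sigma sites were labelled with a radioligand, and bound radioactivity was counted after filtration 1 h post-dose. Compounds were screened at 25 uM in duplicate, then retested as concentration series when active.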
# [11] = molecular target: bovine Estrogen Receptor (ER), ESR1 (gene 407238) (UniProt P49884); assay: NVS_NR_bER: NovaScreen (NVS) Nuclear Receptor Binding Assay for bovine Estrogen Receptor (ER) (AID 2283345);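 further: actives lower the bound radioligand count which means they displace the ER ligand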
# Summary of the method: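 Displacement of a radioligand from estrogen receptor in bovine uterine membrane preparations; scintillation signal taken at 18 hours, DMSO as baseline. Single-concentration duplicates (25 uM) preceded concentration-response follow-up of actives.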
# [12] = molecular target: Bile acid receptor (Homo sapiens) (UniProt Q96RI1); assay: NVS_NR_hFXR_Antagonist: NovaScreen (NVS) Nuclear Receptor Binding Assay for human Farnesoid X Receptor Antagonism (FXR) (AID 2283350)
# Summary of the method: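 Antagonist-format time-resolved FRET binding assay with extracted human receptor protein, read 1 hour after compound addition. Compounds first screened at 25 uM in duplicate, then actives tested in concentration series, with loss of signal relative to DMSO.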
# [13] = molecular target: human Thyroid Receptor Alpha (TRa), THRA (gene 7067) (UniProt P10827); assay: NVS_NR_hTRa_Antagonist: NovaScreen (NVS) Nuclear Receptor Binding Assay for human Thyroid Receptor Alpha Antagonism (TRa) (AID 2283362);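 further: activity is loss of signal relative to DMSO baseline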
# Summary of the method: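 Cell-free binding assay on extracted receptor protein, read 1 h after chemical dosing by AlphaLISA chemiluminescence; loss of signal relative to DMSO baseline marks antagonism. Primary screen ran in duplicate at 25 uM, with concentration series for actives.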
# [14] = molecular target: chimpanzee Androgen Receptor (AR), AR (gene 747460) (UniProt O97775); assay: NVS_NR_cAR: NovaScreen (NVS) Nuclear Receptor Binding Assay for chimpanzee Androgen Receptor (AR) (AID 2283346);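 further: radioligand displacement from AR measured by scintillation counting in a cell-free assay; a loss of bound radioligand signal versus DMSO counts as binding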
# Summary of the method: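 Cell-free competition binding with insect-cell (Sf9/Sf21) extracted chimpanzee AR; scintillation signal from lysate at 72 h. Screened in duplicate at 25 uM, then concentration-response for actives; fitting relative to DMSO.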
# [15] = molecular target: Androgen Receptor/SRC-1 Co-activator, AR (gene 367) (UniProt P10275); assay: OT_AR_ARSRC1_0480: Odyssey Thera (OT) 8-hour HEK293T Protein-Complementation Assay for Androgen Receptor/SRC-1 Co-activator (AID 2283354);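 further: hits raise the complementation signal above DMSO so AC50 marks enhancers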
# Summary of the method: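 Reconstituted split-Venus YFP signal from AR–SRC-1 interaction, read by imaging 8 h post-dose in stable HEK293T lines. The 488 nm nucleus-to-cytoplasm ratio (≥400 cells/image) was fitted upward against DMSO.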
# [16] = molecular target: Retinoic acid receptor alpha (Homo sapiens) (UniProt P10276); assay: NVS_NR_hRARa_Agonist: NovaScreen (NVS) Nuclear Receptor Binding Assay for human Retinoic Acid Alpha Receptor Agonism (RAR) (AID 2283361)
# Summary of the method: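 Agonist-mode TR-FRET binding format using extracted protein, measured at 2 h post-dosing. Initial duplicate single-point screen at 25 uM preceded concentration series for actives; activity was normalized to DMSO baseline.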
# [17] = molecular target: rat Mineralocorticoid Receptor (MR), Nr3c2 (gene 25672) (UniProt P22199); assay: NVS_NR_rMR: NovaScreen (NVS) Nuclear Receptor Binding Assay for rat Mineralocorticoid Receptor (MR) (AID 2283355)
# Summary of the method: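 Primary HTS ran in duplicate at a single 25 uM concentration, with concentration-series follow-up for actives. Receptor source: adrenalectomized rat brain supernatant, cell-free. Radioligand displacement read by scintillation at 24 h, relative to DMSO baseline.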
# PGR (gene 5241) = PGR (gene 5241) (UniProt P06401); assay: NVS_NR_hPR: NovaScreen (NVS) Nuclear Receptor Binding Assay for human Progestron Receptor (PR) (AID 2283360);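 further: active means loss of bound radioligand signal versus DMSO baseline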
# Summary of the method: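 T47D-derived receptor preparation, cell-free, with tritiated or iodinated radioligand displacement measured by scintillation 18 h post-dosing. Single 25 uM duplicate screen, then concentration series; signal loss relative to DMSO.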
# T1 sequence (P03372 whole entry, looked up, the tested form may be a part): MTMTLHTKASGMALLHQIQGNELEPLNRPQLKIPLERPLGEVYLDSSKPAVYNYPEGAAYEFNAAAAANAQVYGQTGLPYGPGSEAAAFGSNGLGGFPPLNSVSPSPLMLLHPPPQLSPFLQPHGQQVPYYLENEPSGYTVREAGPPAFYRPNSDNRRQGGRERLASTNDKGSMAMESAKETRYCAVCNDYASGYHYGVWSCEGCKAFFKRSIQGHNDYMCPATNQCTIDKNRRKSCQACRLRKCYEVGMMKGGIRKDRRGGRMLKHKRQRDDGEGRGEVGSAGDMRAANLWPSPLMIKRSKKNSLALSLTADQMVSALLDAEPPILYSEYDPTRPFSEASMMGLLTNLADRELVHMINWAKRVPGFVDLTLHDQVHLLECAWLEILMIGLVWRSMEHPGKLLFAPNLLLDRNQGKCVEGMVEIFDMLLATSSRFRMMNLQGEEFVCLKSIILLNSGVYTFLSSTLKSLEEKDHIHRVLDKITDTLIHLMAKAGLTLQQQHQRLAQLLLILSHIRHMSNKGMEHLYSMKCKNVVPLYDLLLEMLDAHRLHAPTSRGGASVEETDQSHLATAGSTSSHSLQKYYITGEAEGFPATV
# T1 sequence (Q92731 whole entry, looked up, the tested form may be a part): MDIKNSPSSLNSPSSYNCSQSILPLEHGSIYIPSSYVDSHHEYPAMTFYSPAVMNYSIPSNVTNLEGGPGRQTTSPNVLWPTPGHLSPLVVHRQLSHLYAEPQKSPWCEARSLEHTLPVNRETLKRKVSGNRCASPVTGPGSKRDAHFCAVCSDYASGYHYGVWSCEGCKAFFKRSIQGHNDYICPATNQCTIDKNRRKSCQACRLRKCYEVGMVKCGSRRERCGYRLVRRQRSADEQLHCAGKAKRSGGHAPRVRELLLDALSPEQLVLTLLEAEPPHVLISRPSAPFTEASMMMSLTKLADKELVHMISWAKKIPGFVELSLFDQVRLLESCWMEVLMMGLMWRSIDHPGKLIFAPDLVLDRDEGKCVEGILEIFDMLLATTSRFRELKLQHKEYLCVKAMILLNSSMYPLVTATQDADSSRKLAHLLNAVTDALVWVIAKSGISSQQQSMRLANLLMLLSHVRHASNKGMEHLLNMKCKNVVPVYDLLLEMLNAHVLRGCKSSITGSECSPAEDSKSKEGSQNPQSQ
# Estrogen receptor (Homo sapiens), sequence (P03372 whole entry, looked up, the tested form may be a part): as the sequence (P03372 whole entry, looked up, the tested form may be a part) above
# Androgen Receptor/SRC-1 Co-activator, AR (gene 367), sequence (P10275 whole entry, looked up, the tested form may be a part): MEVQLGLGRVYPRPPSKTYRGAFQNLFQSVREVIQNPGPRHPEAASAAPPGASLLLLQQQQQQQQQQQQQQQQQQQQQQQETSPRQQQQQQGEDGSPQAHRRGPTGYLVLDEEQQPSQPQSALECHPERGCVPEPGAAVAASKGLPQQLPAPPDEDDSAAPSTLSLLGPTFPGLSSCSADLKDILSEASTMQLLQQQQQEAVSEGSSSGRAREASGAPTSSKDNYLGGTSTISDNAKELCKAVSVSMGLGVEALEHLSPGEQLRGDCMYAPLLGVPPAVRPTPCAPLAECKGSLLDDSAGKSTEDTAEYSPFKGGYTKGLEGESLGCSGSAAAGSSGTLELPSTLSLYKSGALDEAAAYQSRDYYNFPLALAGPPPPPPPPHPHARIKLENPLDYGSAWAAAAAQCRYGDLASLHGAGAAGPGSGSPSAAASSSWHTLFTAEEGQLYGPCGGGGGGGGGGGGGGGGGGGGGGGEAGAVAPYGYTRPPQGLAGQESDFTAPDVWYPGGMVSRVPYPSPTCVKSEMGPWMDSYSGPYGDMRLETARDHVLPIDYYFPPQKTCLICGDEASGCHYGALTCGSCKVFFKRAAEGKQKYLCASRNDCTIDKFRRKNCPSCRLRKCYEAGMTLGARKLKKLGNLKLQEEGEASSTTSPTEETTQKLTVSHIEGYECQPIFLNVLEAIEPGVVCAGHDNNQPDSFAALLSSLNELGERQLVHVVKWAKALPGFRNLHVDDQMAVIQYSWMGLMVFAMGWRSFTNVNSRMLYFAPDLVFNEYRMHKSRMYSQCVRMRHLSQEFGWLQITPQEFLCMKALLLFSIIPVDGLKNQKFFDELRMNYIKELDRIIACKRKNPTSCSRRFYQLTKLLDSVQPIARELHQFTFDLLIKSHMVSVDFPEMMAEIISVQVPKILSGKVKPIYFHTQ
# human Peroxisome Proliferator-activated Receptor alpha (PPARa), PPARA (gene 5465), sequence (Q07869 whole entry, looked up): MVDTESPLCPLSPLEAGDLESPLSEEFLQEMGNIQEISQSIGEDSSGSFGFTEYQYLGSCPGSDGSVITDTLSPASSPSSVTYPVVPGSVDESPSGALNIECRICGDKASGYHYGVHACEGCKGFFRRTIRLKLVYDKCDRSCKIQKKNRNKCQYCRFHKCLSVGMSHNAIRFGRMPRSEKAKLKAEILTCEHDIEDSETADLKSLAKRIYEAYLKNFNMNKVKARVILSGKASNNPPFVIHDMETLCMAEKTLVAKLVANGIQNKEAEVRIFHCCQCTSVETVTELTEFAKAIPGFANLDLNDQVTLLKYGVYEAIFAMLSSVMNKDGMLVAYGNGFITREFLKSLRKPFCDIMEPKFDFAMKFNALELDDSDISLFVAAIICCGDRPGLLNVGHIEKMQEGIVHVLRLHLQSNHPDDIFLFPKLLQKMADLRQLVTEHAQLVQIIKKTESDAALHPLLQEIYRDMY
# Estrogen receptor beta (Homo sapiens), sequence (Q92731 whole entry, looked up, the tested form may be a part): as the sequence (Q92731 whole entry, looked up, the tested form may be a part) above
# chimpanzee Androgen Receptor (AR), AR (gene 747460), sequence (O97775 whole entry, looked up): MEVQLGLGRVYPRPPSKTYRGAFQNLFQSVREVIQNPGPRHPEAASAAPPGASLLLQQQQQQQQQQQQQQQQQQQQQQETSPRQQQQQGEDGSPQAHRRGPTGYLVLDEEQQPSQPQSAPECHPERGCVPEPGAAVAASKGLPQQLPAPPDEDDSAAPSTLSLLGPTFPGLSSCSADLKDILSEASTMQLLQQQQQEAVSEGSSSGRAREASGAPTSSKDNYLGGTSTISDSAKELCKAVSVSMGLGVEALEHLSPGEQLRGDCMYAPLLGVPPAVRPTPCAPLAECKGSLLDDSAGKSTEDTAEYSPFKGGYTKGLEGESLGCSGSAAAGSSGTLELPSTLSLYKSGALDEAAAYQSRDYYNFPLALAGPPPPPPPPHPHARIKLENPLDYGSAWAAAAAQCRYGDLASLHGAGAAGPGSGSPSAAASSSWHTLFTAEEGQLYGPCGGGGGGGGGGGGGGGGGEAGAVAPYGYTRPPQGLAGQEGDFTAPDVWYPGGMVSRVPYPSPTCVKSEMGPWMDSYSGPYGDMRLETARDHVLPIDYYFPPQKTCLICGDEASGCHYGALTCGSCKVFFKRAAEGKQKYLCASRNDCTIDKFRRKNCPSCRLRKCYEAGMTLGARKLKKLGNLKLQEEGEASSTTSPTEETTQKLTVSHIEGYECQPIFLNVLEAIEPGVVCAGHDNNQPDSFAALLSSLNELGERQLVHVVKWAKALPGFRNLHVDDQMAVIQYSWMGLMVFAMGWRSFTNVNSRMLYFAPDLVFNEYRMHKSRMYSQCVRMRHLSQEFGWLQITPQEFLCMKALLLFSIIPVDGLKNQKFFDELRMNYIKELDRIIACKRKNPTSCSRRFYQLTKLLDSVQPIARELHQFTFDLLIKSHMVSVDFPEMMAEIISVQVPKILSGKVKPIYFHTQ
# guinea pig Sigma Receptor, Non-selective Binding, SIGMAR1 (gene 100135589), sequence (Q60492 whole entry, looked up): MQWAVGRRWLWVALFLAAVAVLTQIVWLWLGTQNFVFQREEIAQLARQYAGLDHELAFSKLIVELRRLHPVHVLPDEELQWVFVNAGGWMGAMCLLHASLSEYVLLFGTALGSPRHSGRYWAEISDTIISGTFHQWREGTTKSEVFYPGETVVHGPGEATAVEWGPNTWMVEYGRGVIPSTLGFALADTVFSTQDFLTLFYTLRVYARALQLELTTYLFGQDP
# human Adenosine Transporter (Adot), SLC29A1 (gene 2030), sequence (Q99808 whole entry, looked up): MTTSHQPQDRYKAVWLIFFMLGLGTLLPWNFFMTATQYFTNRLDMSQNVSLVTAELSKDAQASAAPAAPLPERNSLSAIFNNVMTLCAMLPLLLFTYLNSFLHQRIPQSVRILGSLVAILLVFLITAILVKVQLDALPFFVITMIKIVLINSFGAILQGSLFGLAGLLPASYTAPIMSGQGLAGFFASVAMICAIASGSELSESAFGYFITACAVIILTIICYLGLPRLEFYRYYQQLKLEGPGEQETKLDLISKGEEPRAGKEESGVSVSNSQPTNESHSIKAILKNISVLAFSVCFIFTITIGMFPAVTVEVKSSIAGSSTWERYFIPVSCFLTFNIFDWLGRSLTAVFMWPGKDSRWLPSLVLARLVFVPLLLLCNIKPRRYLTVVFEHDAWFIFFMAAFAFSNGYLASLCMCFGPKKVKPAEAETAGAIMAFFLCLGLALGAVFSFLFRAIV
# human Thyroid Receptor Alpha (TRa), THRA (gene 7067), sequence (P10827 whole entry, looked up): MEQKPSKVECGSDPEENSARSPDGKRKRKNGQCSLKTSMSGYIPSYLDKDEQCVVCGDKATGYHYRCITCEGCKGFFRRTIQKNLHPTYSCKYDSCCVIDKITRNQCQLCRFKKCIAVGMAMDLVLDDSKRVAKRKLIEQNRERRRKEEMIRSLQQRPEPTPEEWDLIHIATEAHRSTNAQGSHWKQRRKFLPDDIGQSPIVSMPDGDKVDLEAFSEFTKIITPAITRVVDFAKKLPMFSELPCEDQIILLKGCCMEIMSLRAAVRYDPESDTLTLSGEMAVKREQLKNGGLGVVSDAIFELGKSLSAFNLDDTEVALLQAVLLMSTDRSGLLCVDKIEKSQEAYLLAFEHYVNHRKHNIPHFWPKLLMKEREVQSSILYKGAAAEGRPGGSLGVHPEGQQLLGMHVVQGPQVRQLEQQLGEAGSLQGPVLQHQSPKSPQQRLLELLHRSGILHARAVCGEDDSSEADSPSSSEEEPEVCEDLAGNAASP
structure (smiles),measurement,setting,value
Cc1ccc(N)cc1O,outcome,[1],inactive
same,outcome,[2],inactive
same,outcome,[3],inactive
same,outcome,[4],inactive
same,outcome,[5],inactive
same,outcome,[6],inactive
same,outcome,[7],inactive
same,outcome,[8],inactive
Cn1c(=O)cc(Oc2ccc(F)cc2F)c2cnc(NCC(C)(C)O)nc21,outcome,[9],inactive
same,AC50,[1],50 µM (active)
same,AC50,[2],24.4 µM (active)
same,outcome,[3],inactive
same,AC50,[5],50 µM (active)
same,outcome,[6],inactive
same,outcome,[10],inactive
same,AC50,[8],25 µM (active)
COc1cccc(-c2ccc(/C=C\CN3CCCCCC3)cc2Cl)c1,outcome,[11],inactive
same,outcome,[9],inactive
same,outcome,[1],inactive
same,outcome,[12],inactive
same,outcome,[3],inactive
same,AC50,[5],10.7 µM (active)
same,outcome,[6],inactive
same,outcome,[7],inactive
same,outcome,[13],inactive
same,AC50,[10],0.0104 µM (active)
CCCCCCc1ccc(O)cc1O,outcome,[14],inactive
same,AC50,[4],92.3 µM (active)
same,AC50,[15],77.9 µM (active)
same,outcome,[7],inactive
same,outcome,[8],inactive
CC[C@H]1CC[C@H](NCc2cc3c(cc2OC)[C@H]2C[C@H]2C(=O)N3C)[C@H](c2ccccc2)N1,outcome,[9],inactive
same,outcome,[1],inactive
same,outcome,[2],inactive
same,outcome,[5],inactive
same,outcome,[6],inactive
same,outcome,[16],inactive
same,AC50,[10],10.9 µM (active)
O=P(OC(CCl)CCl)(OC(CCl)CCl)OC(CCl)CCl,AC50,[14],13.3 µM (active)
same,outcome,[9],inactive
same,outcome,[1],inactive
same,outcome,[2],inactive
same,outcome,[3],inactive
same,outcome,[17],inactive
same,outcome,[5],inactive
same,outcome,[6],inactive
same,AC50,PGR (gene 5241),5.78 µM (active)
CNS(=O)(=O)c1cc(C(=O)N2CCC(CCN3C4CCC3CC(n3c(C)nc5ccccc53)C4)(c3cccc(F)c3)CC2)c(Cl)cc1F (stereo not drawn),AC50,[14],11.3 µM (active)
same,AC50,[12],8.21 µM (active)
same,AC50,[4],31.9 µM (active)
same,AC50,[15],32 µM (active)
same,outcome,[6],inactive
same,outcome,[7],inactive
same,outcome,[13],inactive
CC(C)=CCCC(C)=CC=O,outcome,[9],inactive
same,outcome,[1],inactive
same,outcome,[2],inactive
same,outcome,[3],inactive
same,outcome,[5],inactive
same,outcome,[6],inactive
same,outcome,[7],inactive
C=CCCCCCCCCC(=O)O,outcome,[11],inactive
same,outcome,[9],inactive
same,outcome,[1],inactive
same,outcome,[2],inactive
same,outcome,[3],inactive
same,outcome,[5],inactive
same,outcome,[6],inactive
